HCV inhibitor = qHTS Assay for Inhibitors of Hepatitis C Virus (HCV); AID 651820, 2012; 3.4% of 340,000 active; Potency, µM (series often up to 41.8 µM), actives largely listed as inhibitors; Huh7.5.1 HCVcc-Cre infection, luciferase reporter, 44 h; active = well fitted inhibition curve with a large enough effect; inconclusive = small, poorly fitted or top-dose-only effect, or another doubt; inactive = no such curve, though single readings can be large or run the other way
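A cell-based infection assay in which seeded cells (1,000 per well) receive test compound after 4 h, are inoculated with HCVcc-Cre at approximately 0.5 moi, and are incubated 44 h before luminescence detection.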
Shiga inhibitor = A qHTS for Small Molecule Inhibitors of Shiga Toxin | 9.2% of 290,000 active | inhibition, % at 38.7 µM | Vero cells, Shiga toxin protein synthesis inhibition reporter; in the data active = inhibition mostly above about 28%, no sharp cut-off; inactive = mostly below about 43%
MARV entry inh = qHTS for inhibitors of binding or entry into cells for Marburg Virus; Marburg virus pseudotyped entry inhibition, cell reporter; Potency, µM (titrated, usually from 37.8 µM), most hits filed as inhibitors; 1.8% of 300,000 active; AID 540276, 2011; calls by dose curve; tested in HEK293 cells
Cycloheximide cs = Cycloheximide Counterscreen for Small Molecule Inhibitors of Shiga Toxin. cell reporter, cycloheximide protein synthesis inhibition counterscreen. max response, %. 12% of 300,000 active. AID 2314, 2010; in the data active = max response mostly above about 13%, no sharp cut-off; inactive = mostly below about 14%; also: read at 38.3 µM for the half of the compounds with a filed dose
FMDV inh = High Throughput Screening for Foot and Mouth Disease Virus Antivirals; FMDV antiviral cell-based qHTS; Potency, µM (titrated, usually from 57.9 µM), hits mostly inhibitors; 1.2% of 410,000 active; calls by dose curve; tested in HEK293T cells; also: read-out not given here; nearly all actives have a fitted effect of over 45% in size
LASV entry inh = qHTS for Inhibitors of binding or entry into cells for Lassa Virus. 1.2% of 300,000 active. Potency, µM (series often up to 37.9 µM), most hits filed as inhibitors. AID 540256, 2011. Lassa virus pseudotype entry inhibition, cell reporter; calls by dose curve; tested in HEK293 cells; also: nearly all actives have a fitted effect of over 50% in size
Each line names hits and unclear results; the compound was inactive in the other large screens. Rows were chosen to be rich in hits. Some 13% of all compounds tested hit in one or more screens of this group.

NS(=O)(=O)c1ccc(NC(=O)COc2ncnc3c2cnn3-c2ccccc2)cc1	none (no result: MARV entry inh, LASV entry inh)
CCCCCn1c(=O)c2ccccc2n2c(CCl)nnc12	Cycloheximide cs 33, FMDV inh 20µM
c1ccc(CC2CCCNC2)cc1 (centres undefined)	none
CSc1nnc(-c2cc3c(-c4ccccc4)nn(C)c3s2)n1C	HCV inhibitor inconclusive, MARV entry inh inconclusive
Cc1[nH]c2ccccc2c1C(=O)COc1ccccc1F	HCV inhibitor inconclusive, Cycloheximide cs 24.8
CC(C)NC(=O)NC(=O)COC(=O)c1c2c(nc3ccccc13)CCC2	HCV inhibitor 4.47µM, MARV entry inh inconclusive, FMDV inh 11.2µM (no result: LASV entry inh)
Cc1cccc(/C=N/NC(=O)Cc2ccc(Cl)cc2)c1O	HCV inhibitor 13µM (no result: MARV entry inh, LASV entry inh)
CCN(C(=O)CSc1nnc(-c2ccc(C)cc2)n1N)c1c(N)n(Cc2ccccc2)c(=O)[nH]c1=O	none (no result: Shiga inhibitor, Cycloheximide cs)
COc1cccc(CN(C)C(=O)c2cc(COc3ccc(-n4cncn4)cc3)on2)c1	HCV inhibitor inconclusive (no result: MARV entry inh, LASV entry inh)
C=C[C@@H]1c2ccccc2N(S(=O)(=O)c2ccc(C)cc2)[C@H](c2ccc(OC(C)=O)cc2)C1(C#N)C#N	HCV inhibitor inconclusive (no result: Shiga inhibitor, MARV entry inh, Cycloheximide cs, LASV entry inh)
COc1ccc(C)cc1NC(=O)COC(=O)c1ccc2c(c1)OCO2	HCV inhibitor inconclusive (no result: Shiga inhibitor, MARV entry inh, Cycloheximide cs, LASV entry inh)
O=[N+]([O-])c1ccc2ncnc(Nc3ccc4c(c3)OCCO4)c2c1	MARV entry inh inconclusive
CCOc1ccc(-c2nnc(-c3ccco3)o2)cc1OCC	HCV inhibitor inconclusive, Shiga inhibitor 88, Cycloheximide cs 46
COc1cccc(Oc2ccc(N/C=C/C(=O)C(C)(C)C)cc2)c1	Shiga inhibitor 28.1, MARV entry inh inconclusive, Cycloheximide cs 45.3, LASV entry inh inconclusive
CCOCCCNC(=O)c1ccc2c(c1)ncn2-c1ccc(CC)cc1	none (no result: MARV entry inh, LASV entry inh)
O=C(NNC(=O)c1ccccc1Br)c1cccc(Cl)c1	Shiga inhibitor 50, MARV entry inh inconclusive, Cycloheximide cs 83
COc1ccc(NC(=O)CN2CCc3ccccc3C2)c(OC)c1	Cycloheximide cs 13, LASV entry inh inconclusive
Cc1ccc(-c2csc(NC(=O)CSc3nc(C)cs3)n2)cc1	HCV inhibitor inconclusive, Shiga inhibitor 110.6, Cycloheximide cs 41.8
O=C(c1ncc[nH]1)c1ccccc1Cl	none (no result: MARV entry inh, LASV entry inh)
Cc1ccccc1-n1ncc(C(C)NC(=O)c2ccco2)c1C (centres undefined)	Shiga inhibitor 54.9, Cycloheximide cs 28.5
Cn1c(=O)c2c(SCC(=O)NC3CCCC3)nc(CC(C)(C)C)nc2n(C)c1=O	none (no result: MARV entry inh, LASV entry inh)
CC(C)c1ccc(NC(=O)[C@H](Cc2c[nH]c3ccccc23)NC(=O)[C@@H]2Cc3ccccc3CN2)cc1	HCV inhibitor 4.47µM, Cycloheximide cs 24.2 (no result: MARV entry inh, LASV entry inh)
COc1cccc(-c2n[nH]c3c2CCC3)c1	Cycloheximide cs 22
CCOc1ccc(OCCC(=O)Nc2cccc(S(=O)(=O)N3CCCC3)c2)cc1	HCV inhibitor 11.2µM, MARV entry inh inconclusive, LASV entry inh inconclusive (no result: Shiga inhibitor, Cycloheximide cs)
CC(CNC1CCCCC1)OC(=O)c1ccc([N+](=O)[O-])cc1 (centres undefined)	none (no result: Shiga inhibitor, Cycloheximide cs)
CCOC(=O)c1c(C)oc2c1C(=O)c1ccccc1C2=O	HCV inhibitor 5.6µM, Shiga inhibitor 50, MARV entry inh inconclusive, Cycloheximide cs 30, LASV entry inh inconclusive
CCn1c(SCC(=O)N2CCCc3ccccc32)nnc1-c1c[nH]c2ccccc12	HCV inhibitor inconclusive, MARV entry inh inconclusive, FMDV inh inconclusive, LASV entry inh inconclusive
CC1CCc2sc3nc(NCc4ccco4)n4ncnc4c3c2C1 (centres undefined)	HCV inhibitor inconclusive
COc1ccc(CCNC(=O)c2cc(COc3c(F)cccc3F)on2)c(OC)c1	Shiga inhibitor 70, Cycloheximide cs 37 (no result: HCV inhibitor)
Cc1ccc(CCNC(=O)c2ccc3[nH]c(C)c(C)c3c2)cc1	none (no result: HCV inhibitor, Shiga inhibitor, MARV entry inh, Cycloheximide cs)
Cc1oc2c(c1C(=O)c1ccccc1)C(=O)C(=O)c1ccccc1-2	HCV inhibitor 10µM, MARV entry inh inconclusive, FMDV inh inconclusive, LASV entry inh 10µM
CCCN1CCN(CC(=O)Nc2nc3ccccc3s2)CC1	none
Cc1c(C(=O)Nc2ccc(F)cc2F)oc2c1-c1nn(Cc3c(F)cccc3Cl)cc1CC2	none (no result: HCV inhibitor, Shiga inhibitor, MARV entry inh, Cycloheximide cs)
Cc1ccc2c(c1)C(c1ccncc1)=NNC(c1ccc(C(C)C)cc1)=N2	Shiga inhibitor 32 (no result: HCV inhibitor, FMDV inh, LASV entry inh)
COc1ccccc1N1CCN(/N=C/c2ccc(OC)c(OC)c2OC)CC1	none
Nc1sccc1C(=O)N1CCN(c2ccccc2)CC1	none (no result: HCV inhibitor, Shiga inhibitor, MARV entry inh, Cycloheximide cs, LASV entry inh)
COc1ccc(CCN(C)C(=O)c2cc(-c3ccccc3)nc3ccc(C)cc23)cc1OC	HCV inhibitor inconclusive, Shiga inhibitor 65.1 (no result: MARV entry inh, LASV entry inh)
O=C(NCc1ccco1)c1csc(Nc2ccccc2Cl)n1	HCV inhibitor inconclusive, LASV entry inh inconclusive
O=C(COc1ccccc1)Nc1nc(-c2ccncc2)cs1	MARV entry inh inconclusive, FMDV inh 28µM
CCC(=NCCc1c[nH]c2ccccc12)c1c(O)n(-c2ccc(C)cc2)c(=O)[nH]c1=O	MARV entry inh inconclusive, LASV entry inh 1.8µM
O=C(Nc1ccc2c(c1)Cc1ccccc1-2)c1ccccc1F	MARV entry inh inconclusive (no result: Shiga inhibitor, Cycloheximide cs)
CC(Sc1nnc(-c2cccnc2)n1-c1ccccc1)C(=O)NCc1ccc2c(c1)OCO2 (centres undefined)	Shiga inhibitor 76.4, Cycloheximide cs 39.6 (no result: FMDV inh)
C=CCN(c1ccccc1OC)S(=O)(=O)c1cccc(C(=O)NCc2cccs2)c1	HCV inhibitor 4.5µM, MARV entry inh inconclusive, LASV entry inh inconclusive (no result: Shiga inhibitor, Cycloheximide cs)
C=CCn1c(SCC(O)Cn2c3ccccc3c3ccccc32)nnc1-c1ccco1 (centres undefined)	HCV inhibitor inconclusive, FMDV inh inconclusive
CCOC(=O)N1CCc2c(sc(NCc3cccs3)c2C(=O)Nc2cc(Cl)ccc2OC)C1	none (no result: HCV inhibitor, Shiga inhibitor, MARV entry inh, Cycloheximide cs)
O=C(Nc1ccccc1C(F)(F)F)c1cc(S(=O)(=O)N2CCC3(CC2)OCCO3)ccc1F	LASV entry inh inconclusive
CCC(=NCCc1c[nH]c2ccccc12)c1c(O)n(C)c(=O)n(C)c1=O	HCV inhibitor 4.5µM, MARV entry inh inconclusive, FMDV inh 16µM, LASV entry inh inconclusive
CC(NC(=O)C1CCCN(S(=O)(=O)c2cccc3nonc23)C1)c1ccccc1 (centres undefined)	none (no result: FMDV inh)
CCOc1ccc(-c2n[nH]c(C)c2Oc2ccc(OC)cc2)c(O)c1	HCV inhibitor 11.2µM, LASV entry inh inconclusive
CC(C)NC(=O)CN1CCC(O)(c2ccccc2)CC1	none (no result: FMDV inh)
Cc1ccc(NC(=O)/C(Cl)=C\c2ccccc2)cc1	MARV entry inh 7.9µM, LASV entry inh 4.5µM
COc1cccc(C2=CC(c3cc(OC)ccc3OC)n3nnnc3N2)c1 (centres undefined)	HCV inhibitor inconclusive, MARV entry inh inconclusive, LASV entry inh inconclusive
CC1CC(C)CN(C(=O)c2cccc(S(=O)(=O)N(C)c3ccccc3)c2)C1 (centres undefined)	HCV inhibitor 32µM, MARV entry inh inconclusive, LASV entry inh inconclusive (no result: Shiga inhibitor, Cycloheximide cs)
Cc1cccc2cc(-c3nc(-c4cccs4)no3)c(=O)oc12	FMDV inh inconclusive (no result: HCV inhibitor, Shiga inhibitor, MARV entry inh, Cycloheximide cs)
O=C(CN1CCN(S(=O)(=O)c2ccc(Br)cc2)CC1)N/N=C/c1cc([N+](=O)[O-])ccc1Cl	MARV entry inh inconclusive
COc1ccc2[nH]cc(C=O)c2c1	MARV entry inh inconclusive
O=C(NNc1nc2cc3c(cc2s1)OCO3)c1ccccc1	Shiga inhibitor 90.5, Cycloheximide cs 61.3, LASV entry inh inconclusive

Screens (PubChem BioAssay)
